Where “and” joins values, the source holds several entries; their conditions need not be identical. Identical values can stand only once. Hit rate of the full screen: of about 5,500 compounds, about 2,000 (36%) were called active. Inconclusive results (about 18%) are left out. Cut-off read from the data, not from the text of the source: active = normalized growth mostly below about 0.91 (no sharp cut-off); inconclusive = no clear call, values can overlap the other calls; inactive = mostly above about 0.92. This is one part of the list.
Test: chemical genetic growth profiling, strain panel (AID 1159580);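 note: tested at 20 µM; growth read once vehicle control cultures reached saturation at 30 °C; 1 = growth at the plate median or of vehicle wells; lower values mean less growth of the strain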
Settings: growth OD

Measured: normalized growth

CN(C)C(=O)C(CCN1CCC(O)(c2ccc(Cl)cc2)CC1)(c1ccccc1)c1ccccc1
inactive: S. cerevisiae deletion strains, locus YJR075W, strain HOC1, active compounds read low 1.01 and 0.984 | S. cerevisiae deletion strains, locus YKL009W, strain mrt4, active compounds read low 1.01 | S. cerevisiae deletion strains, locus YKL068W, active compounds read low 1 | S. cerevisiae deletion strains, locus YKL085W, strain MDH1 (second series), active compounds read low 1.01 | S. cerevisiae deletion strains, locus YKL085W, strain MDH1, active compounds read low 1.01 | S. cerevisiae deletion strains, locus YKL160W, strain elf1, active compounds read low 0.973 | S. cerevisiae deletion strains, locus YKL190W, strain CNB1, active compounds read low 0.997 | S. cerevisiae deletion strains, locus YKR001C, strain vps1, active compounds read low 1.01 | S. cerevisiae deletion strains, locus YKR026C, strain gcn3, active compounds read low 0.997 | S. cerevisiae deletion strains, locus YKR091W, strain srl3, active compounds read low 0.991 | S. cerevisiae deletion strains, locus YLL001W, strain dnm1, active compounds read low 0.971 | S. cerevisiae deletion strains, locus YLL026W, active compounds read low 0.987 | S. cerevisiae deletion strains, locus YLL041C, strain sdh2, active compounds read low 1 | S. cerevisiae deletion strains, locus YLR027C, strain aat2, active compounds read low 0.976 | S. cerevisiae deletion strains, locus YLR039C, strain RIC1, active compounds read low 1.05 | S. cerevisiae deletion strains, locus YLR058C, strain SHM2, active compounds read low 1 | S. cerevisiae deletion strains, locus YLR102C, strain apc9, active compounds read low 1.01 | S. cerevisiae deletion strains, locus YLR113W, strain HOG1, active compounds read low 0.988 | S. cerevisiae deletion strains, locus YLR221C, strain rsa3, active compounds read low 1 | S. cerevisiae deletion strains, locus YLR258W, strain gsy2, active compounds read low 0.995 | S. cerevisiae deletion strains, locus YLR262C, strain YPT6 (second series), active compounds read low 1.03 | S. cerevisiae deletion strains, locus YLR262C, strain YPT6, active compounds read low 0.991 | S. cerevisiae deletion strains, locus YLR268W, strain sec22, active compounds read low 1.04 | S. cerevisiae deletion strains, locus YLR320W, strain mms22, active compounds read low 0.932 | S. cerevisiae deletion strains, locus YLR330W, strain CHS5, active compounds read low 0.993 | S. cerevisiae deletion strains, locus YLR342W, strain FKS1 (second series), active compounds read low 0.946 | S. cerevisiae deletion strains, locus YLR342W, strain FKS1, active compounds read low 0.955 | S. cerevisiae deletion strains, locus YLR357W, strain rsc2, active compounds read low 0.994 | S. cerevisiae deletion strains, locus YLR370C, strain arc18, active compounds read low 1 | S. cerevisiae deletion strains, locus YLR371W, strain rom2, active compounds read low 1.01 | S. cerevisiae deletion strains, locus YLR384C, strain iki3, active compounds read low 0.996 | S. cerevisiae deletion strains, locus YLR418C, strain cdc73, active compounds read low 0.979 | S. cerevisiae deletion strains, locus YML016C, strain PPZ1, active compounds read low 0.998 | S. cerevisiae deletion strains, locus YML032C, strain rad52, active compounds read low 1.01 | S. cerevisiae deletion strains, locus YML120C, strain ndi1, active compounds read low 0.993 | S. cerevisiae deletion strains, locus YML124C, strain tub3, active compounds read low 1.01 | S. cerevisiae deletion strains, locus YMR058W, strain fet3, active compounds read low 0.996 | S. cerevisiae deletion strains, locus YMR078C, strain ctf18, active compounds read low 1.01 | S. cerevisiae deletion strains, locus YMR125W, strain sto1, active compounds read low 1.02 | S. cerevisiae deletion strains, locus YMR129W, active compounds read low 1 | S. cerevisiae deletion strains, locus YMR205C, strain PFK2, active compounds read low 0.969 | S. cerevisiae deletion strains, locus YMR223W, strain ubp8, active compounds read low 0.992 | S. cerevisiae deletion strains, locus YMR231W, strain pep5, active compounds read low 0.985 | S. cerevisiae deletion strains, locus YMR263W, strain SAP30, active compounds read low 1.01 and 0.992 | S. cerevisiae deletion strains, locus YMR307W, strain GAS1, active compounds read low 0.941 and 0.992 | S. cerevisiae deletion strains, locus YNL067W, strain RPL9B, active compounds read low 1.01 | S. cerevisiae deletion strains, locus YNL071W, strain lat1, active compounds read low 0.975 | S. cerevisiae deletion strains, locus YNL128W, strain TEP1, active compounds read low 1.01 | S. cerevisiae deletion strains, locus YNL153C, strain GIM3, active compounds read low 1.01 | S. cerevisiae deletion strains, locus YNL175C, strain NOP13, active compounds read low 1 | S. cerevisiae deletion strains, locus YNL183C, strain NPR1, active compounds read low 0.939 | S. cerevisiae deletion strains, locus YNL197C, strain WHI3, active compounds read low 0.987 | S. cerevisiae deletion strains, locus YNL209W, strain ssb2, active compounds read low 1.01 | S. cerevisiae deletion strains, locus YNL224C, strain SQS1, active compounds read low 1.04 | S. cerevisiae deletion strains, locus YNL233W, strain BNI4, active compounds read low 1 | S. cerevisiae deletion strains, locus YNL248C, strain rpa49, active compounds read low 0.988 | S. cerevisiae deletion strains, locus YNL250W, strain rad50, active compounds read low 1.02 | S. cerevisiae deletion strains, locus YNL271C, strain bni1, active compounds read low 1.02 | S. cerevisiae deletion strains, locus YNL298W, strain CLA4, active compounds read low 1 | S. cerevisiae deletion strains, locus YNL307C, strain MCK1, active compounds read low 0.994 | S. cerevisiae deletion strains, locus YNL322C, strain KRE1 (second series), active compounds read low 0.993 | S. cerevisiae deletion strains, locus YNL322C, strain KRE1, active compounds read low 1.01 | S. cerevisiae deletion strains, locus YNR049C, strain mso1, active compounds read low 1 | S. cerevisiae deletion strains, locus YNR052C, strain pop2, active compounds read low 1 | S. cerevisiae deletion strains, locus YOL006C, strain TOP1, active compounds read low 1.01 | S. cerevisiae deletion strains, locus YOL012C, strain htz1 1.2 | S. cerevisiae deletion strains, locus YOL147C, strain pex11, active compounds read low 1.01 | S. cerevisiae deletion strains, locus YOR001W, strain rrp6, active compounds read low 0.982 | S. cerevisiae deletion strains, locus YOR061W, strain CKA2, active compounds read low 0.995 | S. cerevisiae deletion strains, locus YOR069W, strain VPS5, active compounds read low 1 | S. cerevisiae deletion strains, locus YOR070C, strain gyp1, active compounds read low 0.996 | S. cerevisiae deletion strains, locus YOR080W, strain dia2, active compounds read low 0.981 | S. cerevisiae deletion strains, locus YOR083W, strain WHI5 (second series), active compounds read low 1.07 | S. cerevisiae deletion strains, locus YOR083W, strain WHI5, active compounds read low 0.954 | S. cerevisiae deletion strains, locus YOR106W, strain vam3, active compounds read low 1 | S. cerevisiae deletion strains, locus YOR136W, strain idh2, active compounds read low 1 | S. cerevisiae deletion strains, locus YOR144C, strain elg1, active compounds read low 1.01 | S. cerevisiae deletion strains, locus YOR184W, strain ser1, active compounds read low 1.02 | S. cerevisiae deletion strains, locus YOR231W, strain MKK1, active compounds read low 0.997 | S. cerevisiae deletion strains, locus YOR265W, strain rbl2, active compounds read low 1 | S. cerevisiae deletion strains, locus YOR270C, strain vph1, active compounds read low 0.996 | S. cerevisiae deletion strains, locus YOR290C, strain snf2, active compounds read low 0.973 | S. cerevisiae deletion strains, locus YOR316C, strain cot1, active compounds read low 1.01 | S. cerevisiae deletion strains, locus YPL051W, strain arl3, active compounds read low 0.99 | S. cerevisiae deletion strains, locus YPL055C, strain LGE1, active compounds read low 0.999 | S. cerevisiae deletion strains, locus YPL078C, strain atp4, active compounds read low 0.971 | S. cerevisiae deletion strains, locus YPL106C, strain sse1, active compounds read low 0.952 | S. cerevisiae deletion strains, locus YPL240C, strain hsp82, active compounds read low 0.992 | S. cerevisiae deletion strains, locus YPL241C, strain CIN2, active compounds read low 0.992 and 1 | S. cerevisiae deletion strains, locus YPL256C, strain CLN2, active compounds read low 0.973 | S. cerevisiae deletion strains, locus YPR119W, strain clb2, active compounds read low 1.01 | S. cerevisiae deletion strains, locus YPR141C, strain kar3, active compounds read low 1.02 | S. cerevisiae deletion strains, locus YPR163C, strain tif3, active compounds read low 1.03 | S. cerevisiae deletion strains, locus YPR167C, strain met16, active compounds read low 1.01 | S. cerevisiae deletion strains, strain wtn01, active compounds read low 1.02 | S. cerevisiae strains, strain wild type, active compounds read low 0.993

Reference: PubChem BioAssay AID1159580 (chemical genetic matrix, 2015)
